Results reported in PubChem BioAssay (NCI).
The panel holds about 83,000 compounds, 20% with a hit somewhere; the sample as a whole holds those more often.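 The test compound was applied at a single concentration to cells in 96-well plates for 48 hours, and percent growth was recorded.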 Activity calls are given as the source filed them. Rule for the calls: active = growth percent below 10; inactive = the rest.

Columns and labels:
Assay in all cases: NCI-60 one-dose screen, 48 h (100 = growth as untreated, 0 = no growth, -100 = all killed)
Conditions in all cases: 10 µM unless noted
NCI-H23 lung = tested on: NCI-H23 lung
NCI-H226 lung = tested on: NCI-H226 lung
NCI-H322M lung = tested on: NCI-H322M lung
HOP-62 NSCLC = tested on: HOP-62 NSCLC
NCI-H460 lung = tested on: NCI-H460 lung
HOP-92 NSCLC = tested on: HOP-92 NSCLC
A549/ATCC NSCLC = tested on: A549/ATCC NSCLC
786-0 renal = tested on: 786-0 renal
COLO 205 colon = tested on: COLO 205 colon
NCI-H522 lung = tested on: NCI-H522 lung

Measured: growth

Cn1cc(-c2cnc3ccc(NC(=O)Nc4ccc(F)c(Br)c4)cc3n2)cn1
active: HOP-62 NSCLC 0.864% | HOP-92 NSCLC -15.5% | COLO 205 colon 1.03%
inactive: NCI-H23 lung 32% | NCI-H226 lung 16.7% | NCI-H322M lung 46.3% | NCI-H460 lung 32.4% | A549/ATCC NSCLC 22.5% | 786-0 renal 38.7%

COc1ccc(-c2nc(N3CCCC3=O)sc2Br)cc1OC
inactive: NCI-H23 lung 95.7% | NCI-H226 lung 93.8% | NCI-H322M lung 96.6% | HOP-62 NSCLC 103% | NCI-H460 lung 108% | HOP-92 NSCLC 113% | A549/ATCC NSCLC 96.8% | 786-0 renal 97.5% | COLO 205 colon 112%

Cc1ccc(Nc2nnc(-c3ccc(Cl)cc3)o2)c(C)c1
inactive: NCI-H23 lung 84.4% | NCI-H226 lung 99.6% | NCI-H322M lung 102% | HOP-62 NSCLC 81.8% | NCI-H460 lung 97.1% | HOP-92 NSCLC 107% | A549/ATCC NSCLC 79.2% | 786-0 renal 89.3% | COLO 205 colon 81.4%

CC(C)(C)Nc1c(-c2cccs2)nc2ncccn12
inactive: NCI-H23 lung 96.6% | NCI-H226 lung 90.6% | NCI-H322M lung 98.7% | HOP-62 NSCLC 104% | NCI-H460 lung 102% | HOP-92 NSCLC 98.8% | A549/ATCC NSCLC 98.1% | 786-0 renal 104% | COLO 205 colon 110%

O=C(Nc1ccc(NCCN2CCOCC2)nc1)c1ccc([N+](=O)[O-])cc1
inactive: NCI-H23 lung 100% | NCI-H226 lung 109% | NCI-H322M lung 107% | HOP-62 NSCLC 103% | NCI-H460 lung 110% | HOP-92 NSCLC 103% | A549/ATCC NSCLC 98.3% | 786-0 renal 104% | COLO 205 colon 110%

COc1ccncc1S(=O)(=O)NC(=O)Nc1ccc(Cl)c(Cl)c1
inactive: NCI-H23 lung 89% | NCI-H226 lung 92.5% | NCI-H322M lung 95% | HOP-62 NSCLC 83.9% | NCI-H460 lung 104% | HOP-92 NSCLC 80.7% | A549/ATCC NSCLC 44.5% | 786-0 renal 94.2% | COLO 205 colon 105%

COc1cc(/C(C#N)=C/c2ccc3c(c2OC)OCO3)cc2c1OCO2
active: NCI-H460 lung 9.09% | COLO 205 colon -3.05%
inactive: NCI-H23 lung 30.9% | NCI-H226 lung 89.9% | NCI-H322M lung 35.2% | HOP-62 NSCLC 31.2% | HOP-92 NSCLC 61.2% | A549/ATCC NSCLC 27.9% | 786-0 renal 33.7%

COc1ccc(Nc2[nH]n3c(=O)cc(C)nc3c2C(N)=O)c(OC)c1
inactive: NCI-H23 lung 100% | NCI-H226 lung 97.4% | NCI-H322M lung 96% | HOP-62 NSCLC 85.9% | NCI-H460 lung 105% | HOP-92 NSCLC 73.1% | A549/ATCC NSCLC 89.5% | 786-0 renal 99.1% | COLO 205 colon 102%

CC(C)(C)c1[nH]nc2c1C(c1cc3ccccc3[nH]c1=O)Nc1cc(C(=O)Nc3ccc(Cl)cc3)ccc1N2 (stereo not drawn)
inactive: NCI-H23 lung 78.9% | NCI-H226 lung 105% | NCI-H322M lung 78.6% | HOP-62 NSCLC 83.6% | NCI-H460 lung 74.1% | HOP-92 NSCLC 86.1% | A549/ATCC NSCLC 89.6% | 786-0 renal 66.1% | COLO 205 colon 83.6%

Cc1ccc2nc(Cl)cc(=O)n2c1
inactive: NCI-H23 lung 107% | NCI-H226 lung 108% | NCI-H322M lung 116% | HOP-62 NSCLC 100% | NCI-H460 lung 113% | HOP-92 NSCLC 104% | 786-0 renal 100% | COLO 205 colon 108%

COc1cc(C2C3=C(COC3=O)Nc3cc4c(cc32)OCO4)cc2c1OCO2 (stereo not drawn)
active: NCI-H460 lung 2.94% | COLO 205 colon -51.5%
inactive: NCI-H23 lung 40.3% | NCI-H226 lung 19.2% | NCI-H322M lung 48.5% | HOP-62 NSCLC 36% | HOP-92 NSCLC 40.6% | A549/ATCC NSCLC 11.9% | 786-0 renal 19.9%

CCCCCc1cc[n+](CC(=O)c2ccc([N+](=O)[O-])cc2)cc1
active: COLO 205 colon -5.18%
inactive: NCI-H23 lung 69.6% | NCI-H226 lung 96.5% | NCI-H322M lung 107% | HOP-62 NSCLC 79.8% | NCI-H460 lung 49.6% | HOP-92 NSCLC 51.7% | A549/ATCC NSCLC 78.9% | 786-0 renal 96.5%

COC(=O)[C@]12CC[C@@H](C)[C@H](C)[C@@H]1C1=CC[C@@H]3[C@@]4(C)C(C=O)=C[C@@](C)(COC(=O)c5ccco5)[C@@H]4[C@H](O)C[C@@]3(C)[C@]1(C)CC2
inactive: NCI-H322M lung 33.1%
active: NCI-H23 lung -13.5% | NCI-H226 lung -41.5% | HOP-62 NSCLC -7.36% | NCI-H460 lung -59.6% | HOP-92 NSCLC -54.7% | A549/ATCC NSCLC 7.92% | 786-0 renal -22.9% | COLO 205 colon -78.6%

Cc1ccc2nc(-c3cc4c([nH]c5ccccc54)c(-c4ccc(F)c(F)c4)n3)[nH]c2c1
inactive: NCI-H23 lung 84.1% | NCI-H226 lung 97.7% | NCI-H322M lung 103% | HOP-62 NSCLC 79.8% | NCI-H460 lung 83% | HOP-92 NSCLC 99% | A549/ATCC NSCLC 79% | 786-0 renal 99.6% | COLO 205 colon 88%

CCCCCCCCCCCCCCCCNC(=O)OC(C)C
active: NCI-H322M lung -20.9% | NCI-H460 lung 2.2% | COLO 205 colon -29.6%
inactive: NCI-H23 lung 54.1% | NCI-H226 lung 69.1% | HOP-62 NSCLC 40.5% | HOP-92 NSCLC 53% | A549/ATCC NSCLC 10.3% | 786-0 renal 83.9%

CCCC(=O)Oc1ccc(/C(=C(\C)c2ccccc2)c2ccc(OCCN(CC)CC)cc2)cc1
inactive: NCI-H23 lung 87.6% | NCI-H226 lung 99.3% | NCI-H322M lung 83.3% | HOP-62 NSCLC 92.9% | NCI-H460 lung 69.8% | HOP-92 NSCLC 57.7% | A549/ATCC NSCLC 67.2% | 786-0 renal 71% | COLO 205 colon 51%

C=C1CCC2C3(C)COC(c4ccc(N(C)C)cc4)OC3CCC2(C)C1C/C=C1/C(=O)OCC1O (stereo not drawn)
inactive: NCI-H23 lung 66.4% | NCI-H226 lung 109% | NCI-H322M lung 83.1% | HOP-62 NSCLC 108% | NCI-H460 lung 74.2% | HOP-92 NSCLC 68.9% | A549/ATCC NSCLC 52% | 786-0 renal 96% | COLO 205 colon 19.5%

CC(=O)Nc1ccc(/C=C/C(=O)c2ccccc2)cc1
inactive: NCI-H23 lung 102% | NCI-H226 lung 102% | NCI-H322M lung 120% | HOP-62 NSCLC 97.1% | NCI-H460 lung 105% | HOP-92 NSCLC 74.7% | A549/ATCC NSCLC 92.6% | 786-0 renal 98.5% | COLO 205 colon 112%

Brc1cccc(-c2cc(-c3ccc4nccnc4c3)[nH]n2)c1
active: NCI-H460 lung 4.81% [25 µM] | COLO 205 colon -24.7% [25 µM]
inactive: NCI-H23 lung 46.5% [25 µM] | NCI-H226 lung 22.4% [25 µM] | NCI-H322M lung 50.5% [25 µM] | HOP-62 NSCLC 30.1% [25 µM] | HOP-92 NSCLC 55.5% [25 µM] | A549/ATCC NSCLC 31.2% [25 µM] | 786-0 renal 35.1% [25 µM]

COc1cc(Nc2ncccc2C(=O)NCc2cn(Cc3cccc(Oc4ccccc4)c3)nn2)cc(OC)c1
inactive: NCI-H23 lung 66.2% | NCI-H226 lung 91.7% | NCI-H322M lung 65.2% | HOP-62 NSCLC 56.6% | NCI-H460 lung 20.2% | HOP-92 NSCLC 108% | A549/ATCC NSCLC 38.6% | 786-0 renal 51% | COLO 205 colon 38.3%

COc1ccc(NC(=O)CSc2nc(-c3ccc(OC)c(OC)c3)cc(-c3cc(OC)c(OC)c(OC)c3)n2)cc1
inactive: NCI-H23 lung 101% | NCI-H226 lung 108% | NCI-H322M lung 90.4% | HOP-62 NSCLC 106% | NCI-H460 lung 97.7% | HOP-92 NSCLC 76.8% | A549/ATCC NSCLC 95.7% | 786-0 renal 95.1% | COLO 205 colon 82.5%

ClC(Cl)c1nc(-c2ccccc2)nc2cc(-c3ccccc3)nn12
inactive: NCI-H23 lung 51.5% | NCI-H226 lung 89.9% | NCI-H322M lung 96.6% | HOP-62 NSCLC 44.4% | NCI-H460 lung 74.9% | HOP-92 NSCLC 62.8% | A549/ATCC NSCLC 46.1% | 786-0 renal 80.1% | COLO 205 colon 59.5%

COc1cc(/C=C/C(=O)c2cccc(-n3cc(-c4cc(OC)c(OC)c(OC)c4)[nH]c3=O)c2)cc(OC)c1OC
active: NCI-H23 lung 6.11% | NCI-H460 lung -1.97% | HOP-92 NSCLC -12.2% | COLO 205 colon -36.1%
inactive: NCI-H226 lung 58% | NCI-H322M lung 46% | HOP-62 NSCLC 42.9% | A549/ATCC NSCLC 35.1% | 786-0 renal 19%

CCCCOc1ccc(/C=C2/SC(N3CCCC3)=NC2=O)cc1
inactive: NCI-H23 lung 98.8% | NCI-H226 lung 85.5% | NCI-H322M lung 98.8% | HOP-62 NSCLC 99.3% | NCI-H460 lung 99% | HOP-92 NSCLC 86.8% | NCI-H522 lung 82.4% | COLO 205 colon 104%

O=S(=O)(CC(O)(c1ccccc1)c1ccccc1)CC(O)(c1ccccc1)c1ccccc1
inactive: NCI-H23 lung 88.3% | NCI-H226 lung 84.1% | NCI-H322M lung 59.3% | HOP-62 NSCLC 68.8% | NCI-H460 lung 77.6% | HOP-92 NSCLC 86.7% | A549/ATCC NSCLC 94.1% | 786-0 renal 90.2% | COLO 205 colon 90.2%

O=[N+]([O-])c1ccc(-c2cn(-c3ccccc3)c(-c3ccccc3)n2)cc1
inactive: NCI-H23 lung 78.7% | NCI-H226 lung 95.4% | NCI-H322M lung 40.5% | HOP-62 NSCLC 62.4% | NCI-H460 lung 35.3% | HOP-92 NSCLC 81.2% | A549/ATCC NSCLC 55.6% | 786-0 renal 92.5% | COLO 205 colon 101%

CCCCOc1ccc(/C=C2/SC(N3CCOCC3)=NC2=O)cc1OCC
inactive: NCI-H23 lung 98.6% | NCI-H226 lung 92% | NCI-H322M lung 94.3% | HOP-62 NSCLC 104% | NCI-H460 lung 99.5% | HOP-92 NSCLC 70.7% | NCI-H522 lung 75% | COLO 205 colon 113%

COc1ccc(OC)c(/C=C2\Oc3cc(OCCCN4CCCC4)ccc3C2=O)c1
inactive: NCI-H23 lung 80.6% | NCI-H226 lung 88.7% | NCI-H322M lung 88.9% | HOP-62 NSCLC 95.6% | NCI-H460 lung 61.3% | HOP-92 NSCLC 77.6% | A549/ATCC NSCLC 81.2% | 786-0 renal 84.2% | COLO 205 colon 85.6%

O=C(CSc1nc2ccccc2[nH]1)Nc1ccc(-c2nc3ccccc3s2)c(Cl)c1
inactive: NCI-H226 lung 40.3% | NCI-H322M lung 64.9% | HOP-62 NSCLC 10.2% | COLO 205 colon 19.5%
active: NCI-H23 lung -32.5% | NCI-H460 lung -4.98% | HOP-92 NSCLC -11.9% | A549/ATCC NSCLC -33.7% | 786-0 renal -72.9%
